Screening results from PubChem BioAssay.
CF NFkB inh: blocks PAF-induced NF-kB reporter in cystic fibrosis cells; KKLEB NF-kB-GFP reporter, GFP fluorescence overnight; inhibition, % at 5 µM; hit rate 0.86% among 360,000; AID 588850;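 active means at least 50% inhibition at 5 µM, scaled per plate between neutral and stimulator controls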;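 further: PAF is a Pseudomonas aeruginosa culture filtrate used as stimulus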
HIF-2a inh: inhibitors of HIF-2a; 786-0 RCC cells HIF-2a reporter, luciferase luminescence, overnight; inhibition, % at 18.8 µM; hit rate 0.72% among 360,000;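 active means inhibition of the luminescence signal of 40% or more relative to plate controls, in a single-dose primary screen at 18.75 µM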
TRAIL sens C8: sensitizes caspase-8 expressing cells to TRAIL; NB7+C8 cells + TRAIL, ATPlite viability luminescence; hit rate 1% among 360,000; AID 624354; inhibition (viability loss, TRAIL sensitization), % at 10 µM;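 active means compounds causing at least 50% loss of cell viability in the single-dose screen, relative to plate controls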
PPC-1+TRAIL kill: compounds killing PPC-1 cancer cells with TRAIL present (potentiator screen, no TRAIL-free arm); cell killing (% activity), % at 4 µM or 5 µM; PPC-1 cells + TRAIL, ATPLite viability luminescence; hit rate 0.41% among 220,000; AID 1443;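 active means cell killing above 50% in the first pass at 4 µM, then a duplicate retest at 5 µM averaging 50% or more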
KKLEB cytotox: reduces viability of KKLEB cystic fibrosis airway cells; KKLEB CF airway cells viability, ATPlite luminescence, overnight; hits give low values; cells stimulated with P. aeruginosa culture filtrate; AID 602141; activity change (cytotoxicity), % at 5 µM; hit rate 0.36% among 360,000;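 active means corrected activity change at or below -50% at 5 µM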
Peg3 prom inh-1: Peg3 promoter activity inhibition; HeLa PEG-Prom luciferase reporter, luminescence, overnight; inhibition, % at 20 µM; AID 588405; hit rate 1.7% among 360,000;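 active means inhibition of at least 50% at 20 µM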
Peg3 prom inh-2: Peg3 promoter inhibition confirmation; shares compounds with Peg3 prom inh-1; HeLa PEG-Prom luciferase reporter, luminescence, overnight; inhibition, % at 20 µM; hit rate 84% among 1,300;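 active means at 20 µM dose, 40% or more inhibition averaged across four replicates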
Hits are given with their value; . = inactive; / = no result shown. Rows were chosen to be rich in hits. Some 3.1% of all compounds tested hit in one or more screens of this group.

SMILES | CF NFkB inh | HIF-2a inh | TRAIL sens C8 | PPC-1+TRAIL kill | KKLEB cytotox | Peg3 prom inh-1 | Peg3 prom inh-2
COc1ccc(OCC(O)CNC(C)c2ccccc2)cc1 (configuration not stated) | . | . | . | / | . | . | /
O=C(CC1Oc2ccccc2NC1=O)NCc1ccccc1 (configuration not stated) | . | . | . | . | . | . | /
CCOC(=O)c1c(CSC(=N)N)n(C)c2cc(Br)c(OC(C)=O)cc12 | . | . | . | . | . | . | /
Cc1ccc(C(=O)N2CCN(c3ccc([N+](=O)[O-])c(NCc4cccnc4)c3)CC2)cc1 | . | . | . | . | . | 56.1 | 48.1
CCc1nc(Nc2cccc(F)c2)c2oc3ccccc3c2n1 | . | . | . | / | . | . | /
CN1CCN(c2ccccc2NC(=O)Cn2ncc3c([nH]c4ccccc43)c2=O)CC1 | . | . | . | / | . | . | /
Oc1[nH]c2c(Cl)cc(Cl)cc2c1N=NC(=S)NCC1CCCO1 (configuration not stated) | . | . | . | . | . | 97.3 | .
Cc1ccc(C)c(NC(=O)CN(C)C(C)C(=O)N2CC(C)CC(C)C2)c1 (configuration not stated) | . | . | . | / | . | . | /
COc1cccc(/C=C2/Sc3ccc(C(=O)NCCCN4CCCC4)cc3NC2=O)c1 | . | . | . | / | . | 78.1 | 93.6
COc1ccc2sc3cccc(NCCN(C)C)c3c(=O)c2c1 | . | . | . | / | . | 96.9 | 66.3
Cc1cccc(C)c1NC(=O)C1(C)CN(S(C)(=O)=O)CC(=O)N1Cc1ccc2c(c1)OCO2 (configuration not stated) | / | . | . | / | / | / | /
CCN1CCN(Cc2c(O)ccc3c2O/C(=C\C=C\c2ccccc2)C3=O)CC1 | . | 91.8 | . | . | . | 107.9 | 76.6
NC(=O)CN1CCN(CCN2C(=O)c3cccc4cccc(c34)C2=O)CC1 | . | . | . | / | . | . | /
CCOC(=O)N1CCC(N2Cc3cccc(C(=O)Nc4ccc(F)cc4)c3C2=O)CC1 | . | . | . | . | . | . | /
O=C(N[C@@H]1C/C=C\C[C@H](CC(=O)N(CCO)Cc2ccccc2)C(=O)NC[C@@H](c2ccccc2)OC1=O)OCC1c2ccccc2-c2ccccc21 | . | . | . | / | . | . | /
CCc1ccc(O)c(CNCCNCc2cc(CC)ccc2O)c1 | . | . | . | / | . | 90.5 | 92.0
CN(C)c1ccc(/C=C/c2ccc3c4ccccc4ccc3[n+]2-c2ccccc2)cc1 | . | 96.1 | 63.2 | 67.5 | . | 105.6 | 99.6
CC(=O)Nc1cccc(-c2ccnc3c2CC(C)(C(=O)Nc2cccc(OC(F)(F)F)c2)O3)c1 (configuration not stated) | . | . | . | / | . | 63.1 | 61.3
Cc1cccc(NC(=O)CSc2nc3ccccc3c3nc(CCc4c(C)n[nH]c4C)nn23)c1 | . | . | . | . | . | 57.4 | 58.0
CN1C/C(=C/c2cccnc2)C(=O)/C(=C/c2cccnc2)C1 | 57.4 | . | . | . | . | 87.1 | .
CCCC(=O)N(Cc1cc(=O)[nH]c2ccccc12)c1ccc(C)cc1C | . | . | . | / | . | . | /
CCOc1cc(C2c3c(oc4cc(C)c(Cl)cc4c3=O)C(=O)N2Cc2ccco2)ccc1O (configuration not stated) | . | . | . | . | . | 67.0 | .
Cc1ccc(F)cc1-c1cc2nc(NCCCN(C)C)n(C)c(=O)c2s1 | . | . | . | / | . | 70.0 | 48.3
CN(C)CCNc1ccc2ncn3c4ccc(O)cc4c(=O)c1c23 | . | 49.3 | . | / | . | 101.4 | 71.1
CN(CC(=O)Nc1cccc(S(=O)(=O)N(C)c2ccccc2)c1)Cc1cccs1 | . | . | . | / | . | . | /
COc1cccc(/C=N/NC(=O)c2nnn(-c3nonc3N)c2CN(C)C2CCCCC2)c1 | . | . | . | / | . | . | /
Cn1c2ccccc2c2ccc3c(c21)C(=O)C=CC3=O | . | . | . | / | . | 104.5 | 100.7
C[N+](C)(C)CCN1C(=O)c2ccccc2C1=O | / | . | . | / | / | / | /
CCc1nc(N=Nc2c(O)[nH]c3ccccc23)c2c3c(sc2n1)CCC3 | . | . | . | . | . | 85.1 | .
CC1(C)CC(NC(=O)c2cccc(S(=O)(=O)N(Cc3ccccc3)c3ccccc3)c2)CC(C)(C)N1 | . | . | . | / | . | 83.6 | 92.0
